Drawing on PubChem BioAssay (NCATS), this text covers Potency for 41 molecules.

In test [1] the target is Aldehyde dehydrogenase, mitochondrial (Homo sapiens) (UniProt P05091). Put plainly: qHTS for Inhibitors of the Aldehyde Dehydrogenase Family (ALDH2) Primary screen (AID 2061308; note: nearly all actives have a fitted effect of over 55% in size). (In general: Quantitative high-throughput screening tests each substance at several concentrations.)
Test [2] concerns the target Retinaldehyde dehydrogenase 3 (Homo sapiens) (UniProt P47895). Put plainly: qHTS for Inhibitors of the Aldehyde Dehydrogenase Family (ALDH1A3) Primary screen (AID 2061315).

Each structure is given as a SMILES string. Results filed as inconclusive are left out. A call without a number means that no potency is given here. Calls of active or inactive are those of the source. Calls come from the whole dose curve; as a rule, active = well fitted curve in the direction sought with a large enough effect; inconclusive = small, poorly fitted or top-dose-only effect, or another doubt; inactive = no such curve, though single readings can be large; an effect the other way counts as inactive or inconclusive.

Take `Cc1ccc(-c2ccc(=O)n(CC(=O)NCCc3ccccn3)n2)cc1`: the Potency result in test [1] and in test [2] was “inactive” throughout.
`Cc1cc2c(s1)c1cnn(Cc3cc(Cl)ccc3F)c(=O)c1n2C`: the Potency result in test [1] and in test [2] was “inactive” in each case.
As for `CCCn1c(-c2ccc(F)cc2)nc2c(NCCCN(C)C)nc(C)nc21`, the Potency entry in test [1] and in test [2] was “inactive” in each case.
For `O=C1CCc2cc(S(=O)(=O)Nc3cccc(Br)c3)ccc2N1`, the Potency result in test [1] and in test [2] was “inactive” each time.
With `C=C1CC2OC(=O)C(=C)C2C(OC(=O)/C(C)=C\C)CC2(C)OC1=CC2=O` (configuration not stated), the Potency result in test [1] and in test [2] was “inactive” in each case.
Turning to `CCC1C(=O)N(C)c2cnc(Nc3ccc(C(=O)NC4CCN(C)CC4)cc3OC)nc2N1C1CCCC1` (configuration not stated), the Potency result in test [1] and in test [2] was “inactive” throughout.
As to `COc1cccc(C2=Nn3c(nnc3-c3ccccc3O)SC2)c1`, the Potency entry in test [1] and in test [2] was “inactive” in each case.
For `c1nc(NCc2ccc3c(c2)OCO3)c2cc(-c3ccoc3)ccc2n1`, the Potency entry in test [1] and in test [2] was “inactive” each time.
Take `COc1cc(C(=O)OC[C@@]2(O)CO[C@@H](O[C@H]3[C@H](Oc4ccc(O)cc4)O[C@H](CO)[C@@H](O)[C@@H]3O)[C@@H]2O)cc(OC)c1O`: the Potency entry in test [1] and in test [2] was “inactive” throughout.
For `Cc1ccc(OCCn2c(CCNC(=O)c3ccc4ccccc4c3)nc3ccccc32)cc1`, the Potency entry in test [1] and in test [2] was “inactive” in each case.
With `Cc1ccc(OCCn2c(CCNC(=O)Cc3cccc4ccccc34)nc3ccccc32)cc1`, the Potency result in test [1] and in test [2] was “inactive” in each case.
Regarding `O=S(=O)(Nc1nc(-c2ccccc2C(F)(F)F)nc2ccccc12)c1ccc(-c2ccnc(C(F)(F)F)c2)cc1`, the Potency entry in test [1] and in test [2] was “inactive” throughout.
`CC(C)c1ccccc1SC1=NS(=O)(=O)c2ccccc21`: the Potency entry in test [1] and in test [2] was “inactive” in each case.
In the case of `COc1cc(Cl)ccc1C(=O)Nc1nc(-c2ccccc2)cs1`, the Potency entry in test [1] and in test [2] was “inactive” each time.
Turning to `COc1cc(Nc2nc(-c3ccncc3)nc3ccccc23)ccc1Cl`, the Potency entry in test [1] and in test [2] was “inactive” each time.
With `C[C@H]1CN(S(=O)(=O)c2c(F)cccc2F)CCN1S(=O)(=O)c1ccc2c(c1)OCCO2`, the Potency entry in test [1] and in test [2] was “inactive” each time.
For `N#Cc1nc(Nc2cc(F)cc(F)c2)c2ncn(CCO)c2n1`, the Potency entry in test [1] and in test [2] was “inactive” each time.
For the molecule `C/C=C(\C)C(=O)OC1C(C)C2(O)C(C=C(CO)CC3(O)C(=O)C(C)=CC32)C2C(C)(C)C12OC(=O)C(C)C` (configuration not stated), the Potency result in test [1] and in test [2] was “inactive” in each case.
Consider `CCCn1c(-c2ccc(F)cc2)nc2c(NC3CCN(Cc4ccccc4)C3)nc(C)nc21` (configuration not stated), for which the Potency result in test [1] and in test [2] was “inactive” throughout.
For `COc1ccccc1CNc1ccc(S(=O)(=O)Nc2nccs2)cc1`, the Potency result in test [1] and in test [2] was “inactive” throughout.
For `c1c[nH]c(CNc2ncnc3ccc(-c4ccoc4)cc23)n1`, the Potency result in test [1] and in test [2] was “inactive” each time.
Take `CC(C)(C)OC(=O)NCC(=O)NNC(=O)C(C(=O)OCc1ccccc1)c1ccccc1` (configuration not stated): the Potency entry in test [1] and in test [2] was “inactive” each time.
As to `CCN(CC)CCCn1c(-c2ccccc2)nc2c(NCCOC)nc(C)nc21`, the Potency entry in test [1] and in test [2] was “inactive” throughout.
For the molecule `O=C(Nc1ccc(Cl)c(Cl)c1)N1CCN(c2ccncc2)CC1`, the Potency entry in test [1] and in test [2] was “inactive” in each case.
As to `N#Cc1ccc(Nc2nn3c(=O)c4ccccc4nc3s2)cc1`, the Potency result in test [1] and in test [2] was “inactive” each time.
For the molecule `Cc1ccnc(NC(=S)NCCN(C)c2cccc(C(F)(F)F)c2)c1`, the Potency entry in test [1] and in test [2] was “inactive” in each case.
Take `O=C(Nc1ccc(Cl)cc1)Nc1cccc(-c2cccc(N3CCCC3)n2)c1`: the Potency entry in test [1] and in test [2] was “inactive” throughout.
Take `O=S(=O)(Nc1nccs1)c1ccc(NCc2cccc(O)c2)cc1`: the Potency entry in test [1] and in test [2] was “inactive” throughout.
As to `CN(CCc1cnc[nH]1)c1ncnc2ccc(-c3ccc4c(c3)OCO4)cc12`, the Potency entry in test [1] and in test [2] was “inactive” throughout.
For the molecule `Cc1nnc(-c2cnn(C)c2N)n1CCCc1ccccc1`, the Potency entry in test [1] and in test [2] was “inactive” each time.
Take `O=C(Nc1ccc(Cl)c(C(F)(F)F)c1)Nc1nnc(-c2cccnc2)s1`: the Potency result in test [1] and in test [2] was “inactive” each time.
In the case of `c1nc(N2CCNCC2)c2cc(-c3ccc4c(c3)OCO4)ccc2n1`, the Potency entry in test [1] and in test [2] was “inactive” in each case.
Turning to `O=[N+]([O-])c1cccc(S(=O)(=O)N2CCN(S(=O)(=O)c3ccc4c(c3)OCCO4)CC2)c1`, the Potency entry in test [1] and in test [2] was “inactive” each time.
As to `COc1ccc(C2=Nn3c(nnc3-c3ccccc3C(F)(F)F)SC2)cc1OC`, the Potency entry in test [1] and in test [2] was “inactive” throughout.
On to `Cc1nc(-c2ccccc2C(C)C)nc(NCc2ccc(-c3cccnc3)cc2)c1C`, for which the Potency entry in test [1] and in test [2] was “inactive” each time.
Turning to `N#Cc1ccc(-c2ccc(NC(=O)c3cccs3)cn2)cc1`, the Potency entry in test [1] and in test [2] was “inactive” in each case.
Consider `COc1ccc(NC(=S)N2CCN(c3cccc(C(F)(F)F)c3)CC2)nc1`, for which the Potency entry in test [1] and in test [2] was “inactive” in each case.
Consider `O=C(O)c1ccc(O)c2ncc(NC3CCNCC3)cc12`, for which the Potency result in test [1] and in test [2] was “inactive” in each case.
In the case of `Cc1cnc(-c2ccccc2C2COC2)nc1NCC1CCN(c2cccnc2)CC1`, the Potency result in test [1] and in test [2] was “inactive” each time.
On to `Cc1onc(-c2ccccc2Cl)c1C(=O)N[C@@H]1C(=O)N2[C@@H]1SC(C)(C)[C@@H]2C(=O)O`, for which the Potency entry in test [1] and in test [2] was “inactive” each time.
For `COc1cccc(NC(=S)N2CCN(c3ccc(Cl)cc3Cl)CC2)n1`, the Potency entry in test [1] and in test [2] was “inactive” throughout.
